Here are results for eleven compounds from PubChem BioAssay (EPA / NIEHS).

Assay [1] can be described thus: TOX21_p53_BLA_p2_viability: Viability Assessment in the Tox21 HCT-116 p53 Agonism Beta-lactamase Assay, Phase 2 (AID 2283591).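 Also: compound exposure lasted 16 h at 37 °C; actives lower the ATP signal meaning cytotoxicity.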 An outline of the steps:
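Cytotoxicity readout: CellTiter-Glo ATP luminescence, 30 min at room temperature, after the beta-lactamase read. Cells were HCT116 exposed 16 h at 37C to compounds pin-transferred at 217-fold dilution from DMSO stocks.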

Assay [2] addresses Cellular tumor antigen p53 (Homo sapiens) (UniProt P04637). The assay can be described thus: TOX21_p53_BLA_p2_ratio: Tox21 HCT-116 p53 Agonism Beta-lactamase Assay, Ratio, Phase 2 (AID 2283592). An outline of the steps: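 Read-out is the blue/green (460/530 nm, 405 nm excitation) ratio after 2 h CCF4-AM loading, fitted as gain versus DMSO. Compounds, pinned at 217-fold dilution from DMSO stocks, stayed 16 h on HCT-116 beta-lactamase reporter cells seeded 5 h earlier.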

Assay [3] can be described thus: TOX21_p53_BLA_p3_viability: Viability Assessment in the Tox21 HCT-116 p53 Agonism Beta-lactamase Assay, Phase 3 (AID 2283593).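 Also: cells exposed to compound for 16 h before reading.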 In outline: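 Cellular ATP was quantified by CellTiter-Glo luminescence, read after 30 min at room temperature. Beforehand, HCT116 cells (4000/well) received compound 5 h post-seeding, 217-fold diluted from DMSO, then incubated 16 h at 37C.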

The target in assay [4] is Cellular tumor antigen p53 (Homo sapiens) (UniProt P04637). As to the kind of experiment: TOX21_p53_BLA_p3_ratio: Tox21 HCT-116 p53 Agonism Beta-lactamase Assay, Ratio, Phase 3 (AID 2283596). In outline:
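Cells were seeded at 4000/well, rested 5 h at 37C, then dosed with DMSO compound solutions (217-fold dilution) for 16 h. CCF4-AM substrate was loaded for 2 h at room temperature, and the 460/530 nm emission ratio was fitted for gain of signal versus DMSO.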

Assay [5] can be described thus: TOX21_p53_BLA_p4_viability: Viability Assessment in the Tox21 HCT-116 p53 Agonism Beta-lactamase Assay, Phase 4 (AID 2283597).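 Also: hits lower the luminescence signal meaning cytotoxicity.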 An outline of the steps: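 Cytotoxicity as reduced cellular ATP (CellTiter-Glo luminescence, 30 min room temperature), measured in the same wells following the CCF4 FRET p53 reading. Human HCT-116 cells received compounds in DMSO (217-fold dilution) for 16 h.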

Assay [6] deals with Cellular tumor antigen p53 (Homo sapiens) (UniProt P04637). As to the kind of experiment: TOX21_p53_BLA_p5_ratio: Tox21 HCT-116 p53 Agonism Beta-lactamase Assay, Ratio, Phase 5 (AID 2283599). An outline of the steps: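 Beta-lactamase reporter ratio (blue 460 nm over green 530 nm, 405 nm excitation) after 2 h CCF4-AM loading, in HCT-116 cells exposed 16 h at 37 C to compounds pinned at 217-fold dilution. Increases relative to DMSO baseline scored.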
Cellular tumor antigen p53 (Homo sapiens), sequence (P04637 whole entry, looked up): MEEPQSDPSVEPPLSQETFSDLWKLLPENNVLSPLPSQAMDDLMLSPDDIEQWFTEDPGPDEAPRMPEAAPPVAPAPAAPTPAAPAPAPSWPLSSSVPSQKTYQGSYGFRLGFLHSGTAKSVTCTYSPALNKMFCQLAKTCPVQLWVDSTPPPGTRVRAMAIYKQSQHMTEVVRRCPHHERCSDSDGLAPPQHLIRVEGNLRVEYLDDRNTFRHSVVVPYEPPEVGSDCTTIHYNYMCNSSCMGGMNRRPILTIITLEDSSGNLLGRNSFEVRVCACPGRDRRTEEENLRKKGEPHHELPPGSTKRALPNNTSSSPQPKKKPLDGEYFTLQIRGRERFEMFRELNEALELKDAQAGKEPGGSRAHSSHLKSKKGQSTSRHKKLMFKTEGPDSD

Assay [7] in a line: TOX21_p53_BLA_p5_viability: Viability Assessment in the Tox21 HCT-116 p53 Agonism Beta-lactamase Assay, Phase 5 (AID 2283600). In outline:
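Viability came from CellTiter-Glo ATP luminescence, read after 30 min at room temperature. Before this, HCT-116 p53-bla cells (4000/well) had 16 hours of compound exposure at 37C, with DMSO stocks diluted 217-fold on transfer.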

For assay [8], the target named is Cellular tumor antigen p53 (Homo sapiens) (UniProt P04637). As to the kind of experiment: TOX21_p53_BLA_p4_ratio: Tox21 HCT-116 p53 Agonism Beta-lactamase Assay, Ratio, Phase 4 (AID 2283601). An outline of the steps: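 Signal is the blue/green (460nm/530nm) ratio of cleaved versus uncleaved CCF4-AM substrate, read after 2 h substrate loading. Cells were HCT116 carrying the p53-responsive beta-lactamase reporter, dosed 16 h at 37C, 5% CO2; CellTiter-Glo measured in parallel.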

Assay [9] is described as follows: TOX21_TRB_BLA_Antagonist_Followup_viability: Viability Assessment in the Tox21 Thyroid Hormone Receptor beta Antagonism Beta-lactamase (BLA) Follow-Up Assay (AID 2283961). An outline of the steps: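 ATP-based CellTiter-Glo luminescence (30 min, room temperature) run in the same wells as the TRβ-bla readout. Cells: GeneBLAzer HEK293T expressing GAL4-TRβ LBD, exposed 18 h at 37C to compounds at 11 concentrations in triplicate, stripped-serum medium.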

In assay [10] the target is THRB (gene 7068) (UniProt P10828). The assay can be described thus: TOX21_TRB_COA_Antagonist_Followup_ratio: Tox21 Thyroid Hormone Receptor beta Antagonism through Coactivator Recruitment Follow-Up Assay, Ratio (AID 2283967). An outline of the steps:
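Coactivator recruitment to the GST-tagged TRb ligand-binding domain (5.0 nM) was read as the 520/495 nm TR-FRET ratio, using 200 nM fluorescein SRC-2 peptide and 2 nM terbium anti-GST. Scaled between DMSO and T3 wells; loss of signal fitted.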

Assay [11] can be described thus: TOX21_TR_RXR_BLA_Antagonist_Followup_viability: Viability Assessment in the Tox21 Thyroid Hormone Receptor beta Retinoid X Receptor alpha (RXRa) Antagonism Beta-lactamase (BLA) Follow-Up Assay (AID 2283979). An outline of the steps: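 Follow-up compounds (11 concentrations, triplicate) were incubated 16 h at 37C/5% CO2 with HEK293T RXRa-bla cells seeded at 2,500/well in charcoal-stripped-serum medium. ATP content by CellTiter-Glo luminescence gave viability; curves fitted in both directions against DMSO.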

Inconclusive results are not listed. Activity calls are given as the source filed them. The calls were made as follows: active = hit-call score of the fitted dose curve at least 0.9, where 1 is the maximum; inconclusive = response in the unintended direction; inactive = score below 0.9.

THRB (gene 7068), sequence (P10828 whole entry, looked up, the tested form may be a part): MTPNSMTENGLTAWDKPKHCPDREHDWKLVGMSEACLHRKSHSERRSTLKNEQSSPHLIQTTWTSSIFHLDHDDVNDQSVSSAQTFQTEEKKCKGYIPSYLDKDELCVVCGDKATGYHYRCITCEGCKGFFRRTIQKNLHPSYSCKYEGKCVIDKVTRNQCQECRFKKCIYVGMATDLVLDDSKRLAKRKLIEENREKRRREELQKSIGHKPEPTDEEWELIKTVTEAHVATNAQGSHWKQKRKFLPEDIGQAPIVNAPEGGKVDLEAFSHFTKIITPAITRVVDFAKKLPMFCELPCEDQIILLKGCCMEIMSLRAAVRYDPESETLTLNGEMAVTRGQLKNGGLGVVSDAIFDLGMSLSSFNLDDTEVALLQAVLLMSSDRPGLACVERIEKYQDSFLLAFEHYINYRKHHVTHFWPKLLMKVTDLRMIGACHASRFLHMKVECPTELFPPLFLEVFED

As for `Nc1c(N=Nc2ccc(-c3ccc(N=Nc4cc(S(=O)(=O)O)c5ccccc5c4N)cc3)cc2)cc(S(=O)(=O)O)c2ccccc12`, the outcome in [1], in assay [2], in assay [3], in assay [4], in [5] and in [6] was inactive. Besides, the call in assay [7] and in assay [8] was inactive.
With `CCCCCCCCCOC(=O)c1ccc(O)cc1`, the AC50 was 53.3 µM (active) in [1], 80.5 µM (active) in [2], 23 µM (active) in assay [5] and 39.3 µM (active) in assay [8]. Further, the compound was called inactive in assay [3], in assay [4], in assay [6] and in assay [7].
Take `CC[C@@H](CO)NCCN[C@@H](CC)CO`: the call in assay [1], in [2], in [3], in [4], in assay [5] and in assay [6] was inactive. The outcome in assay [7] and in assay [8] was inactive.
`CCCOc1ccccc1-c1nc2n[nH]nc2c(=O)[nH]1`: the compound was called inactive in [1], in assay [2], in [3], in assay [4], in assay [5] and in [6]. The outcome in assay [7] and in [8] was inactive.
In the case of `C=COCC1CCC(CO)CC1` (stereo unspecified), the call in assay [1], in assay [2], in assay [3], in assay [4], in assay [5] and in assay [6] was inactive. The call in [7] and in [8] was inactive.
For the compound `CCCC(C(=O)OCCN(CC)CC)(c1ccccc1)c1ccccc1`, the result in assay [1], in assay [2], in [3], in assay [4], in assay [6] and in [7] was inactive. In [8], the result was inactive. In addition, in [5], the AC50 was 31.2 µM (active).
On to `O=[N+]([O-])c1c(Cl)cccc1-c1c[nH]cc1Cl`, for which the call in assay [1], in assay [2], in assay [6], in assay [7] and in [8] was inactive. Also, the AC50 in assay [3] is 37.2 µM (active); in assay [4], 23.6 µM (active); in assay [5], 36.3 µM (active).
On to `CCN(CC)CCNC(=O)c1c(C)[nH]c(/C=C2\C(=O)Nc3ccc(F)cc32)c1C`, for which the result in assay [1], in [2], in assay [3], in [4], in assay [6] and in assay [7] was inactive. Also, the AC50 is 17.7 µM (active) in [5] and 37.1 µM (active) in assay [8].
Take `CCCCCCCCC1CO1` (stereo unspecified): the call in assay [1], in [2], in [3], in assay [4], in [5] and in assay [6] was inactive. For the same compound, the compound was classed as inactive in [7] and in [8].
With `CCn1cc(C(=O)O)c(=O)c2cc(F)c(N3CCNC(C)C3)c(F)c21` (stereo unspecified), the outcome in [1], in [2], in [3], in assay [4], in assay [5] and in assay [6] was inactive. Also, the compound was called inactive in assay [7] and in assay [8].
Regarding `CCc1cc(Cl)c(OC)c(C(=O)NC[C@@H]2CCCN2CC)c1O`, the compound was called inactive in assay [1], in [2], in [3], in [4], in assay [5] and in assay [6]. Besides, the result in assay [7], in assay [8], in assay [9], in [10] and in assay [11] was inactive.
